Results reported in the supplement of paper PMC9262897, “Low-cost anti-mycobacterial drug discovery using engineered E. coli” (Nature Communications, 2022).
Where a name gives a salt, the structure may show the parent alone. ± gives the standard deviation of the averaged measurements.

Tests used:
Assay in all cases: growth (OD600 after 10 h); higher = more growth (less inhibition)
[1] = test system: E. coli TESEC Alr+ wild-type control; settings: compound 0.1 mM; raw OD600 reference: median of DMSO wells 0.241, cell-free background 0.041
Experimental: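 TESEC Mtb Alr E. coli, or the Alr+ wild-type control, in 384-well plates with Prestwick library compounds at 0.1 mM and 1% DMSO, across arabinose induction levels of 1E3 to 1E7 nM. Growth is read as OD600 after 10 h at 37 °C in triplicate biological replicates.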

E. coli TESEC Mtb Asd = settings: compound 0.1 mM
Experimental: (§1)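 TESEC E. coli strains in which the native enzyme is deleted and replaced by arabinose-inducible Mtb Asd, DapB, CysH or TrpD, each grown in its selective medium. Strains were screened against the Prestwick library at 0.1 mM and 1% DMSO in 384-well format at low and high arabinose induction. Growth is read as OD600 after 10 h in triplicate.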

E. coli TESEC Mtb DapB = settings: compound 0.1 mM
Experimental: as §1

[2] = test system: E. coli TESEC Alr+ wild-type control; settings: compound 0.1 mM; raw OD600 reference: median of DMSO wells 0.49, cell-free background 0.052
Experimental: (§2)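 TESEC Mtb Alr E. coli (ΔaraC ΔtolC ΔentC Δalr ΔdadX, arabinose-inducible Mtb Alr) or the Alr+ wild-type control strain, grown in defined M9-fructose medium without D-alanine in 96-well plates with Prestwick library compounds at 0.1 mM and 1% DMSO. Low Alr induction is 0.1 µM arabinose and high induction is 10 mM arabinose.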

E. coli TESEC Mtb Alr = settings: compound 0.1 mM
Experimental: as §2

[3] = arabinose induction (level): High, raw OD600 reference: median of DMSO wells 0.331, cell-free background 0.041
[4] = arabinose induction (level): Low, raw OD600 reference: median of DMSO wells 0.417, cell-free background 0.041
[5] = arabinose induction (level): High, raw OD600 reference: median of DMSO wells […], cell-free background 0.041
[6] = arabinose induction (level): Low, raw OD600 reference: median of DMSO wells 0.227, cell-free background 0.041
[7] = arabinose 100 nM, raw OD600 reference: median of DMSO wells 0.413, cell-free background 0.052
[8] = arabinose 10000000 nM, raw OD600 reference: median of DMSO wells […], cell-free background 0.052

| Compound | growth [1] | growth (E. coli TESEC Mtb Asd; [3]) | growth (E. coli TESEC Mtb Asd; [4]) | growth (E. coli TESEC Mtb DapB; [5]) | growth (E. coli TESEC Mtb DapB; [6]) | growth [2] | growth (E. coli TESEC Mtb Alr; [7]) | growth (E. coli TESEC Mtb Alr; [8]) |
| --- | --- | --- | --- | --- | --- | --- | --- | --- |
| Cc1ccc(-c2ncc(Cl)cc2-c2ccc(S(C)(=O)=O)cc2)cn1 [Etoricoxib] | 0.17 ± 0.0023 | 0.266 ± 0.076 | 0.241 ± 0.0033 | 0.204 ± 0.031 | 0.261 ± 0.029 | 0.388 ± 0.0074 | 0.414 ± 0.0091 | 0.281 ± 0.018 |
| CCCCc1nc(Cl)c(CO)n1Cc1ccc(-c2ccccc2-c2nnn[nH]2)cc1 [Losartan] | 0.204 ± 0.0085 | 0.23 ± 0.017 | 0.409 ± 0.0075 | 0.195 ± 0.015 | 0.228 ± 0.018 | 0.495 ± 0.071 | 0.4187 ± 0.0032 | 0.279 ± 0.0092 |
| CC(=O)c1ccc2c(c1)N(CCCN1CCC(CCO)CC1)c1ccccc1S2 [Piperacetazine] | 0.161 ± 0.0078 | 0.175 ± 0.0042 | 0.222 ± 0.015 | 0.203 ± 0.016 | 0.243 ± 0.023 | 0.405 ± 0.0056 | 0.3984 ± 0.0027 | 0.27 ± 0.039 |
| COc1c(N2CCNC(C)C2)c(F)cc2c(=O)c(C(=O)O)cn(C3CC3)c12 (stereo not drawn) [Gatifloxacin] | 0.0447 ± 0.0053 | 0.0508 ± 0.0018 | 0.0482 ± 0.0013 | 0.04873 ± 0.00025 | 0.04953 ± 0.00047 | 0.05293 ± 0.00023 | 0.0533 ± 0.00079 | 0.0521 ± 0.0016 |
| C[C@]12C=CC(=O)C=C1CC[C@@H]1[C@@H]2C(=O)C[C@@]2(C)[C@H]1CC[C@]2(O)C(=O)CO [Prednisone] | 0.221 ± 0.01 | 0.237 ± 0.029 | 0.414 ± 0.042 | 0.185 ± 0.0094 | 0.267 ± 0.014 | 0.479 ± 0.044 | 0.412 ± 0.005 | 0.352 ± 0.019 |
| CC(C)(C)NC[C@H](O)COc1ccccc1C1CCCC1 [Penbutolol sulfate] | 0.211 ± 0.0068 | 0.205 ± 0.028 | 0.295 ± 0.038 | 0.184 ± 0.013 | 0.207 ± 0.015 | 0.429 ± 0.019 | 0.412 ± 0.0049 | 0.261 ± 0.047 |
| COC(=O)[C@@H]1[C@H]2C[C@H]3c4[nH]c5ccccc5c4CCN3C[C@@H]2CC[C@@H]1O [Yohimbine hydrochloride] | 0.217 ± 0.0081 | 0.163 ± 0.031 | 0.318 ± 0.074 | 0.166 ± 0.01 | 0.19 ± 0.012 | 0.525 ± 0.13 | 0.409 ± 0.011 | 0.343 ± 0.031 |
| COc1ccc(CC(C)NCC(O)c2ccc(O)c(NC=O)c2)cc1 (stereo not drawn) [Formoterol fumarate] | 0.235 ± 0.0095 | 0.251 ± 0.018 | 0.395 ± 0.057 | 0.212 ± 0.019 | 0.238 ± 0.025 | 0.501 ± 0.04 | 0.41363 ± 5.8e-05 | 0.306 ± 0.019 |
| CC[N+](CC)(CC)CCOc1cccc(OCC[N+](CC)(CC)CC)c1OCC[N+](CC)(CC)CC [Gallamine triethiodide] | 0.245 ± 0.011 | 0.233 ± 0.013 | 0.368 ± 0.033 | 0.19 ± 0.011 | 0.251 ± 0.037 | 0.475 ± 0.062 | 0.4196 ± 0.0011 | 0.372 ± 0.017 |
| OC(CCN1CCCC1)(c1ccccc1)C1CCCCC1 (stereo not drawn) [Procyclidine hydrochloride] | 0.206 ± 0.018 | 0.314 ± 0.14 | 0.473 ± 0.055 | 0.177 ± 0.026 | 0.245 ± 0.033 | – | 0.412 ± 0.009 | 0.317 ± 0.0092 |
| CN1CCN(C(c2ccccc2)c2ccccc2)CC1 [Cyclizine hydrochloride] | 0.216 ± 0.0082 | 0.173 ± 0.0089 | 0.31 ± 0.039 | 0.168 ± 0.0017 | 0.196 ± 0.0017 | – | 0.41 ± 0.011 | 0.325 ± 0.0044 |
| COc1ccc(C[C@@H]2c3cc(OC)c(OC)cc3CC[N@+]2(C)CCC(=O)OCCCCCOC(=O)CC[N@@+]2(C)CCc3cc(OC)c(OC)cc3[C@H]2Cc2ccc(OC)c(OC)c2)cc1OC [Cisatracurium besylate] | 0.188 ± 0.0083 | 0.307 ± 0.04 | 0.414 ± 0.032 | 0.168 ± 0.022 | 0.209 ± 0.021 | – | 0.411 ± 0.0072 | 0.304 ± 0.0097 |
| Cc1ncc([N+](=O)[O-])n1CC(C)O (stereo not drawn) [Secnidazole] | 0.2401 ± 0.001 | 0.369 ± 0.026 | 0.466 ± 0.031 | 0.2001 ± 0.001 | 0.216 ± 0.024 | – | 0.4049 ± 0.0029 | 0.327 ± 0.0064 |
| Nc1nc(NC2CC2)c2ncn([C@H]3C=C[C@@H](CO)C3)c2n1 [Abacavir Sulfate] | 0.238 ± 0.018 | 0.317 ± 0.022 | 0.423 ± 0.015 | 0.183 ± 0.018 | 0.212 ± 0.038 | – | 0.408 ± 0.016 | 0.339 ± 0.0091 |
| O=C(NCCNCC(O)COc1ccc(O)cc1)N1CCOCC1 (stereo not drawn) [Xamoterol hemifumarate] | 0.241 ± 0.013 | 0.447 ± 0.069 | 0.463 ± 0.043 | 0.21 ± 0.0088 | 0.232 ± 0.024 | 0.631 ± 0.0095 | 0.405 ± 0.016 | 0.326 ± 0.0053 |
| COC(=O)Nc1nc2cc([S+]([O-])c3ccccc3)ccc2[nH]1 (stereo not drawn) [Oxfendazol] | 0.251 ± 0.016 | 0.276 ± 0.08 | 0.382 ± 0.044 | 0.173 ± 0.0069 | 0.174 ± 0.042 | 0.634 ± 0.024 | 0.407 ± 0.011 | 0.312 ± 0.022 |
| Cc1cnc(C(=O)O)c[n+]1[O-] [Acipimox] | 0.244 ± 0.006 | 0.263 ± 0.085 | 0.282 ± 0.065 | – | – | 0.497 ± 0.06 | 0.41 ± 0.009 | 0.338 ± 0.021 |
| CCCCNc1c(C(=O)OCC)c(C)nc2c1cnn2CC [Tracazolate hydrochloride] | 0.15 ± 0.017 | 0.165 ± 0.017 | 0.179 ± 0.014 | 0.156 ± 0.0092 | 0.194 ± 0.0047 | – | 0.366 ± 0.0077 | 0.186 ± 0.042 |
| CCOC(=O)[C@H](CCc1ccccc1)N[C@@H](C)C(=O)N1[C@H](C(=O)O)C[C@@H]2CCC[C@@H]21 [Ramipril] | 0.22 ± 0.014 | 0.253 ± 0.065 | 0.365 ± 0.092 | 0.188 ± 0.013 | 0.229 ± 0.0092 | – | 0.42 ± 0.0058 | 0.295 ± 0.022 |
| CCN1CCN(C(=O)N[C@@H](C(=O)N[C@@H]2C(=O)N3[C@@H]2SC(C)(C)[C@@H]3C(=O)O)c2ccccc2)C(=O)C1=O [Piperacillin sodium salt] | 0.237 ± 0.0061 | 0.328 ± 0.021 | 0.4754 ± 0.0046 | 0.204 ± 0.01 | 0.207 ± 0.025 | – | 0.405 ± 0.013 | 0.354 ± 0.011 |
| CC[C@]12CCCN3CCc4c(n(c5ccccc45)[C@@](O)(C(=O)OC)C1)[C@@H]32 [Vincamine] | 0.235 ± 0.0064 | 0.375 ± 0.011 | 0.456 ± 0.006 | 0.191 ± 0.015 | 0.266 ± 0.071 | 0.503 ± 0.059 | 0.422 ± 0.011 | 0.322 ± 0.011 |
